In PubChem BioAssay (NCATS):
Records with an inconclusive call do not appear. Active and inactive are the calls of the source. Calls come from the whole dose curve; as a rule, active = well fitted curve in the direction sought with a large enough effect; inconclusive = small, poorly fitted or top-dose-only effect, or another doubt; inactive = no such curve, though single readings can be large; an effect the other way counts as inactive or inconclusive.

Columns and labels:
[1] = qHTS for ATAD5 Agonist screened against the NCATS CANVASS Library (AID 1347367);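 note: luciferase reporter driven by ATAD5 which rises upon DNA damage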
Summary of the method: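 HEK293T-ATAD5 luc reporter; 2000 cells/well; 5hr settle; cpd 11-pt qHTS; 16hr 37C 5% CO2 dark; viability by CellTiter-Fluor (AFC fluorescence); then luciferase luminescence, 30min RT.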

[2] = G06 Cancer Cell Toxicity qHTS against the NCATS CANVASS Library (AID 1347368); note: series mostly up to about 46 µM; nearly all actives have a fitted effect of over 60% in size
Summary of the method: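 Cytotoxicity toward canine glioma G06 cells is scored from cellular ATP via luminescence after 72 hr compound exposure at 500 cells/well.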

[3] = MCF7 Cancer Cell Toxicity qHTS against the NCATS CANVASS Library (AID 1347369); note: series mostly up to about 46 µM
Summary of the method: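 Cells seeded at 500/well, then compound pinned. Plates incubated 72 hr at 37C, 5% CO2. CellTiterGlo added; luminescence read.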

[4] = qHTS for ATAD5 Antagonist screened against the NCATS CANVASS Library (AID 1347370);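 note: HEK293T cells carrying an ATAD5 luciferase reporter co-treated with 10 µM 5-fluorouridine; series mostly up to about 46 µM; nearly all actives have a fitted effect of over 65% in size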
Summary of the method: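 HEK293T cells with a stably integrated ATAD5-controlled luciferase reporter were exposed to compounds (11-pt) alongside 10 uM 5-fluorouridine as ATAD5 stabilizer for 16hr at 37C. Viability was read by CellTiter-Fluor fluorescence, then ATAD5 by luminescence.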

[5] = J3T Cancer Cell Toxicity qHTS against the NCATS CANVASS Library (AID 1347371);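 note: J3T is a canine glioma cancer cell line seeded at 500 cells per well; series mostly up to about 46 µM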
Summary of the method: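 Viability of the J3T glioma line from dog is scored by ATP luminescence after a 72 hr incubation with natural products.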

[6] = molecular target: Nuclear receptor subfamily 1 group I member 3 (Homo sapiens) (UniProt Q14994); assay: qHTS for Constitutive Androstane Receptor (CAR) Antagonist screened against the NCATS CANVASS Library (AID 1347372);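 note: cells stimulated with 50 nM CITCO agonist so inhibition reflects antagonism; series mostly up to about 46 µM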
Nuclear receptor subfamily 1 group I member 3 (Homo sapiens), sequence (Q14994 whole entry, looked up): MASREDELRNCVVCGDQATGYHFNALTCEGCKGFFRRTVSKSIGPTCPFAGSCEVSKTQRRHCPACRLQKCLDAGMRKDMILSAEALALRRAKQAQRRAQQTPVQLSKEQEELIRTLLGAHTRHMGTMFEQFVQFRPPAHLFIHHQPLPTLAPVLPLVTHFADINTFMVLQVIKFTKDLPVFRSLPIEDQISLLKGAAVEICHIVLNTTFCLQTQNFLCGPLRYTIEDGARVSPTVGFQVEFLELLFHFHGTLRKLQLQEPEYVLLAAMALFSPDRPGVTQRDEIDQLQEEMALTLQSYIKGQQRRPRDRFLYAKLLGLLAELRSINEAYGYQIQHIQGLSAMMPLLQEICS
Summary of the method: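 HepG2 cells stably carrying hCAR and CYP2B6-2.2kb luciferase reporter, 2500 cells/well, compound with 50 nM CITCO agonist for 24hr at 37C. ONE-Glo luminescence measured CAR activity; CellTiter-Fluor read viability.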

[7] = molecular target: Nuclear receptor subfamily 1 group I member 3 (Homo sapiens) (UniProt Q14994); assay: qHTS for Constitutive Androstane Receptor (CAR) Agonist screened against the NCATS CANVASS Library (AID 1347373);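 note: every well also contained 1.5 µM PK11195 alongside the test compound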
Summary of the method: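 CAR agonism is scored as CYP2B6-promoter luciferase induction in a double-stable transfected HepG2 line, where 1.5uM PK11195 is included in each well. Compounds were tested over a 24hr exposure.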

[8] = qHTS for Hypoxia signaling pathway (HIF-1) agonists against the NCATS CANVASS Library (AID 1347375)
Summary of the method: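 Inducers of HIF-1 signaling were detected in ME-180 cells bearing an HRE-driven beta-lactamase reporter after 17 h compound exposure. Activity came from CCF4-AM FRET emission ratio (460/530 nm) in qHTS format.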

[9] = 10-beta competent E. coli microbial cell viability qHTS against the NCATS CANVASS Library (AID 1347376); note: series mostly up to about 46 µM
Summary of the method: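 Cytotoxicity toward competent E. coli is scored from cellular ATP content via BacTiter-Glo luminescence following overnight compound exposure at 37C, 5% CO2.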

[10] = DH5-alpha competent E. coli microbial cell viability qHTS against the NCATS CANVASS Library (AID 1347377)
Summary of the method: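 Cell viability of competent DH5-alpha E. coli is scored from ATP content by luminescence. Cells sit overnight at 37C with compound across an 11-point concentration series.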

[11] = qHTS for H2AX Agonists against the NCATS CANVASS Library (AID 1347378);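 note: phospho-H2AX S139 level in CHO-K1 lysates by TR-FRET emission ratio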
Summary of the method: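 CHO-K1, 1000 cells/well, o/n 37C; cpd several conc, 3 hr 37C, 0.76% DMSO; lyse 30 min RT; cryptate anti-pH2AX(S139) + d2 anti-H2AX, 24 hr RT; HTRF 665/620.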

[12] = qHTS for Inflammasome Signaling Inhibitors: IL-1-beta AlphaLISA screen against the NCATS CANVASS Library (AID 1347379);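 note: human THP-1 cells primed with LPS then triggered with ATP; secreted IL-1B measured as AlphaLISA emission at 615 nm; lower signal means less IL-1B release which is the wanted effect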
Summary of the method: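 Human THP-1 cells were pretreated 1 hr at 37 °C with compounds (up to 57.5 uM final), then stimulated with LPS (250 ng/mL final) and ATP (1.25 mM final). Secreted IL-1B was read by AlphaLISA after 16 hr.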

[13] = Inflammasome Signaling qHTS Counterscreen: IL-1-beta AlphaLISA counterscreen against the NCATS CANVASS Library (AID 1347381);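 note: cell-free check with purified IL-1β in medium and no THP-1 cells; series mostly up to about 57 µM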
Summary of the method: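 To flag interference with the AlphaLISA read-out, a known amount of purified IL-1-beta (4 pg) replaced cell supernatant. Detection used anti-IL-1-beta acceptor beads, biotinylated antibody and streptavidin donor beads at room temperature.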

[14] = Cytotoxicity qHTS for assessment of Hepg2 cells membrane integrity screened against the NCATS CANVASS Library (AID 1347387)
Summary of the method: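 Fluorescence proportional to lysed-cell number, from LDH leaking out of HepG2 cells exposed 5 hr at 37C to 0.59 nM - 46 uM compound (11-point qHTS), is measured after 10 min with CytoTox-ONE.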

[15] = qHTS for Activators of p53 Stress Response Pathway screened against the NCATS CANVASS Library (AID 1347388)
Summary of the method: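 p53RE-bla HCT-116 cells (4000/well) were pre-incubated for 5 h, then treated with compound (11 points) for 16 h at 37C. After 2 h with CCF4, the 460/530 nm ratio gave reporter activation; CellTiter-Glo measured viability.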

[16] = qHTS assay for small molecule disruptors of mitochondrial membrane potential screened against the NCATS CANVASS Library (AID 1347389); details: HepG2 mitochondrial membrane potential, m-MPI red/green ratio, 1.5 h; note: potency is the fitted concentration of half-maximal effect; nearly all actives have a fitted effect of over 60% in size
Summary of the method: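 Compounds tested in 11-point qHTS series on HepG2 cells for 1 hr; membrane-potential dye added for 30 min at 37C. Lower red-to-green ratio indicates loss of potential.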

[17] = qHTS for activators of Nrf2/ARE signaling pathway screened against the NCATS CANVASS Library (AID 1347391); note: nearly all actives have a fitted effect of over 60% in size
Summary of the method: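 Cells carrying an ARE-driven beta-lactamase reporter (HepG2 background) are dosed for 16 h, then stained with CCF4. Cell viability in the same wells is measured by CellTiter-Glo luminescence.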

[18] = qHTS for activators of dead-cell proteases activity screened against the NCATS CANVASS Library (AID 1347392);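 note: luminescence from protease leaking out of membrane-damaged cells cleaving impermeant substrate; rising signal means more cytotoxicity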
Summary of the method: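 HepG2 cells, 2000/well, attached 18 h at 37C, then exposed to compounds (11-point qHTS) for 5 h. Dead-cell protease release read as luminescence from cell-impermeant AAF-aminoluciferin substrate after 15 min at room temperature.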

[19] = qHTS for Hypoxia signaling pathway (HIF-1) antagonists against the NCATS CANVASS Library (AID 1347374);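 note: HRE-bla ME-180 cells stimulated with cobalt chloride to stabilize HIF-1alpha; series mostly up to about 38 µM; nearly all actives have a fitted effect of over 60% in size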
Summary of the method: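 HRE-bla ME-180 cells (2,000/well, 0.5% dialyzed FBS) were pre-incubated 5 h, then given an 11-point compound series plus CoCl2 (60 uM solution as added) for 17 h at 37C. CCF4 β-lactamase read (ex 405, em 460/530 nm) after 2 h at RT.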

[20] = qHTS for Antimalaria activity screened against the NCATS CANVASS Library (AID 1347380);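 note: Plasmodium falciparum strain Dd2 asexual parasites grown in red blood cells; series mostly up to about 29 µM; nearly all actives have a fitted effect of over 40% in size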
Summary of the method: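 Growth inhibition of asexual erythrocytic P. falciparum Dd2 was quantified by SYBR Green DNA staining. Cultures grew 72 h with compound (11-point series) in hypoxic gas at 37C; lysis and staining lasted 18 h.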

Measured: Potency

C=C(C)[C@@H]1CC[C@]2(C(=O)O)CC[C@]3(C)[C@H](CC[C@@H]4[C@@]5(C)CC[C@H](O)C(C)(C)[C@@H]5CC[C@]43C)[C@@H]12
inactive: [1] | [2] | [3] | [4] | [5] | [6] | [7] | [8] | [9] | [10] | [11] | [12] | [13] | [14] | [15] | [17] | [18]
active: [16] 18.6 µM

O=c1c(O)c(-c2ccc(O)c(O)c2)oc2cc(O)ccc12
active: [16] 23.4 µM
inactive: [1] | [3] | [4] | [5] | [6] | [7] | [19] | [8] | [11] | [12] | [20] | [13] | [14] | [18]
